The results in this text go back to ChEMBL document CHEMBL3988442, “University of Dundee, Small-Polar-MMV Screening Library” (2021).

The campaign covered roughly 38,000 compounds. About 1,200 (3.2%) showed an effect of 50% or more. The median lay at about -58%. This excerpt belongs to a sample that is enriched for strong results.

For this test, the system named is Plasmodium falciparum. Nature of the test: Calibr Malaria Delayed Death Assay SOP. The format is functional, organism-based. Further details: scale not given: in the data most compounds retested in dose-response had high values. Particulars: concentration 4.99e-06 (unit not given; other assays of the set use mol/L).
Turning to `Cn1nccc1-c1cnc2n1CCC21CCN(C(=O)C2(C)CC2)CC1`, the “Percent Effect” value is -43.4%.
`Cc1cnc(N2C[C@H]3CCN(CC4CC4)C[C@H]3C2)nc1.O=C(O)C(F)(F)F`: the “Percent Effect” value is recorded as 63.65%.
`NC(=O)C1Cn2ccnc2C2(CCN(C(=O)c3ccncc3)CC2)O1` (stereo not given): the “Percent Effect” value is -59.21%.
The figure for `CC(Cn1cccn1)NC(=O)N1CCN(Cc2cccnc2)CC1` (stereo not given) is -145.3%.
Next, `CCN1CCN(Cc2c(C3CCCC3)[nH]c3ncccc23)CC1`: -34.79%.
On to `COCCN1CCCC1c1cccc2c1OCCO2` (stereo not given), for which the “Percent Effect” value is -6.29%.
`COC(=O)c1ccc(CNC(C)(C)c2ccccc2OC)o1`: the “Percent Effect” value was -1.138%.
The figure for `COCCCOc1ccc(C(=O)N(C)Cc2cccc(O)c2)cn1` is -93.61%.
As for `Cn1ncc2c1CN(Cc1ccccc1F)CC2COCC1CC1.O=C(O)C(F)(F)F.O=C(O)C(F)(F)F` (stereo not given), the “Percent Effect” value is listed as -47.59%.
As to `CC(NCc1ccc(OCC(N)=O)cc1)c1ccc(Cl)c(Cl)c1.Cl` (stereo not given), the “Percent Effect” value was 2.26%.
Next, `Cc1cc(C(=O)NCc2cccnc2N2CCc3ccccc3C2)[nH]n1`: -34.77%.
The figure for `Cc1cc(C)nc(CN(C)c2nc(C3CCCC3)nc3c2cnn3C)c1` is -50.46%; for `Fc1ccc(CN2CCC3(CC2)CCN(Cc2nccs2)CC3)cc1.O=C(O)C(F)(F)F.O=C(O)C(F)(F)F` it is 86.13%; for `Cc1cccc2c(CCNC(=O)[C@H](N)c3ccccc3)c[nH]c12` it is 61.63%.
Turning to `COc1cc2nc(C)n(CC(=O)NCCC(C)C)c(=O)c2cc1OC`, the “Percent Effect” value is recorded as -84.85%.
Next, `CCn1ccnc1CNCC1CCN(CC(O)c2ccccc2)CC1` (stereo not given): -30.37%; `O=C(c1ccc(F)c(Br)c1)N1CCCN2CCCC2C1` (stereo not given): 22.61%.
Next, `N#CCCNC(=O)c1ccn(-c2ccc3ccccn23)n1`: -51.94%.
Next, `COc1ccc(Cn2cc(C(=O)N(C)Cc3ccon3)nn2)cc1`: -118.5%.
As for `COc1ccccc1NCC(=O)NCc1scnc1C`, the “Percent Effect” value is reported as -101.9%.
The figure for `Cc1csc(CNC(=O)NCC(O)c2ccc(F)c(F)c2)n1` (stereo not given) is 2.8%.
For the molecule `CCc1ccsc1C(=O)N1CCN(C(=O)CC(F)(F)F)CC1`, the “Percent Effect” value is recorded as -98.82%.
With `CN(Cc1cc(Br)cs1)Cc1nnsc1Cl`, the “Percent Effect” value was -124.6%.
On to `COCC(O)CN(C)c1ccnc2cc(Br)ccc12` (stereo not given), for which the “Percent Effect” value stood at 94.48%.
For the molecule `CCn1ccnc1C1CCN(Cc2cccc(C)n2)CC1`, the “Percent Effect” value is listed as -98.55%.
Next, `COc1cc(C(=O)N(Cc2ccco2)C2CC2)cc(OC)c1OC`: -36.86%; `CN(C)C(=O)N1CC2(CCNCC2)c2cc(Cl)ccc21.Cl`: 23.36%.
Next, `c1ccc(-c2cc(CN3CCCCCC3c3ccco3)on2)nc1` (stereo not given): -88.84%; `Cn1cc(C[C@H]2[C@H](O)CCN2Cc2ccc3c(c2)OCO3)cn1`: -152.7%; `CC(=O)N1CCc2nc(-c3ccccc3)nc(NC(C)C)c2CC1`: -31.72%.
As to `N#Cc1cccc(CN2CC[C@@H]3CO[C@@H](CN4CCCC4)[C@@H]3C2)c1.O=C(O)C(F)(F)F.O=C(O)C(F)(F)F`, the “Percent Effect” value is 9.568%.
On to `O=c1c2ccccc2nc2n1C(CSc1ccc(Cl)cc1Cl)CN2` (stereo not given), for which the “Percent Effect” value is recorded as -150.5%.
Next, `CO[C@H]1CN(C(=O)c2ccnnc2)[C@@H]2COC[C@H]12`: -17.32%; `CC(NCCn1cccn1)c1cc(F)ccc1F` (stereo not given): 0.142%; `O=S(=O)(NCc1ccc(S(=O)(=O)N2CCCC2)s1)c1ccc(Cl)cc1`: -58.72%.
On to `Cc1cc(C(=O)N2CCn3cc(CN4CCCC4)nc3C2)no1`, for which the “Percent Effect” value is recorded as -104.3%.
Take `Fc1ccccc1C1(CNC2CCOC3(CCOCC3)C2)CCCC1` (stereo not given): the “Percent Effect” value is given as 75.67%.
Next, `Cc1ccc(F)c(S(=O)(=O)NCCc2nnc[nH]2)c1`: -33.36%; `Cn1cc(CN2CCC3(CC2)CC(Nc2nccs2)CO3)cn1.O=C(O)C(F)(F)F` (stereo not given): -11.64%; `CCN1CCN(C2CCN(CCOc3ccc(F)cc3)CC2)C1=O`: -7.395%.
As for `CCN(CC)CCCNCC1CCOC(C)(C)C1` (stereo not given), the “Percent Effect” value is -55.61%.
In the case of `CNC(=O)C1CCN(Cc2nc(-c3ccc(SC)cc3)oc2C)C1` (stereo not given), the “Percent Effect” value is on record as -104%.
Consider `Cc1nc(C)n(C2CCCN(C(=O)CCCNc3ncccn3)C2)n1` (stereo not given), for which the “Percent Effect” value is -99.16%.
The figure for `Cn1nc2c(c1NC(=O)c1ccc(C3CCCN3C3CCC3)s1)CCC2` (stereo not given) is 4.44%; for `O=S(=O)(NCC1CCN(CCN2CCOCC2)C1)c1ccccc1F` (stereo not given) it is -18.99%.
The figure for `CN(CCC(N)=O)Cc1cc(Br)cs1` is -77.34%.
Next, `O=C(NCc1cc(=O)n2c(n1)CN(CC1CC1)CCC2)c1ccsc1.O=C(O)C(F)(F)F`: -77.99%.
Turning to `O=C(O)C(F)(F)F.c1cnc(N2CCCC3(CCN(CC4CCOC4)CC3)C2)nc1` (stereo not given), the “Percent Effect” value was 55.15%.
As to `N#Cc1ccc(CNC2CCN(CCc3ccncc3)CC2)cc1`, the “Percent Effect” value worked out at 54.87%.
With `C[C@]1(O)CN(CCC(N)=O)CC[C@@H]1Oc1cccc(F)c1`, the “Percent Effect” value was -45.94%.
In the case of `CN(C)c1ncc(CNC(=O)Nc2ccccc2C(F)(F)F)n1C`, the “Percent Effect” value was -113.2%.
Next, `COCc1nnc(NC(=O)CN2C(=O)c3ccccc3NC2C(C)C)s1` (stereo not given): -66.52%; `COc1c(CNC2CCN(c3ncccn3)CC2)c(C)nn1C`: -45.93%.
The figure for `COCC(=O)N1CCCC1c1csc(Nc2cnccn2)n1` (stereo not given) is -55%; for `CCn1cc(CNC2CCN(c3cccc(Cl)c3)C2)cn1` (stereo not given) it is 17.81%.
The figure for `CN1CC[C@H]2[C@H](C[C@@H](CN3CCCC3)N2c2nccs2)C1.O=C(O)C(F)(F)F.O=C(O)C(F)(F)F.O=C(O)C(F)(F)F` is 72.73%.
Take `CN(c1ncccc1CNCc1ncc[nH]1)C1CCCCC1`: the “Percent Effect” value is 37.42%.
On to `CC(=O)N1CCC2(CC1)CN(C(=O)c1cccnc1)c1ccc(F)cc12.O=C(O)C(F)(F)F`, for which the “Percent Effect” value is on record as -38.16%.
As to `CCN1CCOC(CNCc2ccc(OC)c(F)c2)C1` (stereo not given), the “Percent Effect” value was -53.15%.
For the molecule `CC(NCc1cn(CCC(N)=O)c2ccccc12)c1nncn1C` (stereo not given), the “Percent Effect” value was -188.2%.
Take `O=C(O)CCC(=O)N1CCC(c2noc3cc(F)ccc23)CC1`: the “Percent Effect” value is -92.3%.
As to `COc1cc2c(cc1CNC(=O)Cc1ccc(C)nc1)OC(C)C2` (stereo not given), the “Percent Effect” value is given as -97.01%.
Next, `Cc1ccc2c(c1)C1(CCNCC1)CC2NCCO.Cl.Cl` (stereo not given): -29.16%; `Cc1ccc(C(=O)Nc2ccc3c(c2)N(C)CCN(C)C3)c(=O)[nH]1`: -25.5%.
Next, `O=C(O)C(F)(F)F.O=C(O)C(F)(F)F.c1cncc(C2COC3(CCN(Cc4nccs4)CC3)C2)c1` (stereo not given): -1.865%; `CSCC(=O)NCc1cc(Br)ccc1OC(F)F`: -97.53%.
The figure for `Cc1c(C)n(Cc2ccncc2)c2nc3c(c(N)c12)CCCCCC3` is 27.24%; for `CC(C)N1CCC2(CC1)CC(NCc1ccccn1)c1ccccc1O2.O=C(O)C(F)(F)F.O=C(O)C(F)(F)F.O=C(O)C(F)(F)F` (stereo not given) it is 70.65%.
As to `CN(C)C(=O)C1CCCN1CCCNC(=O)Cc1ccccc1F` (stereo not given), the “Percent Effect” value is -2.997%.
The figure for `COc1cccc(CN(C)Cc2nc(C(C)C)no2)c1` is -65.15%.
As to `Cc1ccc(C(=O)NCc2cc(F)ccc2N2CCCN(C)CC2)o1`, the “Percent Effect” value is given as 33.96%.
The figure for `Cc1ccc2cccc(S(=O)(=O)N(C)CC3CCN(C)C3)c2n1` (stereo not given) is 35.25%; for `CC(C(=O)Nc1sccc1C(N)=O)N(C)CCOc1ccccc1` (stereo not given) it is 2.405%.
Next, `CCOCC1CCN(C(=O)Nc2ccc3c(c2)CCCO3)C1` (stereo not given): -56.87%; `Cc1nc(C2CCCN2CCCn2c(=O)oc3ccccc32)no1` (stereo not given): -48.08%; `Cc1nc(CN2CCC23CCN(Cc2ccco2)CC3)cs1`: -38.18%.
Take `CCn1ncnc1C(C)Nc1cc(C2CC2)ncn1` (stereo not given): the “Percent Effect” value is -128.7%.
Next, `CN(Cc1cccnc1)Cc1cn2c(n1)CN(C1CCOC1)CC2.O=C(O)C(F)(F)F.O=C(O)C(F)(F)F.O=C(O)C(F)(F)F` (stereo not given): -34.3%; `CN1CCCN(c2nc(C3CCCC3)nc3c2cnn3C)CC1`: -58.12%.
The figure for `CC1CCCCN1CCNC(=O)c1ccn(-c2cccc(F)c2)n1` (stereo not given) is 62.87%; for `O=C(c1ccoc1)N1CC[C@H]2C[C@@H](c3ccncn3)O[C@@H]2C1` it is -72.56%; for `CCn1cc(CN2CCN(Cc3cc(C)cc(C)c3)C(=O)C2)cc1C#N` it is 66.78%.
Next, `COc1ccccc1C(C)(C)NCc1ccco1`: 64.69%; `COCc1cc(O)nc(C2CCCN(Cc3cccc(OC)c3)C2)n1` (stereo not given): -102.5%.
Regarding `COc1cc2nc(NCc3ccc(C)nc3)nc(N)c2cc1OC`, the “Percent Effect” value is 90.21%.
The figure for `O=C(C1CCOC1)N1CCN(Cc2ccncc2)c2ncccc2C1` (stereo not given) is -72.96%; for `CN1CCn2c(-c3cccc(F)c3)cnc2C12CCN(CC1CC1)CC2.O=C(O)C(F)(F)F.O=C(O)C(F)(F)F.O=C(O)C(F)(F)F` it is 75.26%.
Next, `CN(CCc1ccccn1)Cc1nccn1Cc1ccccc1`: 56%; `CSCCCN1CCN(c2ccc(Cl)cn2)CC1`: 28.74%.
Next, `COc1ccc(CN2C[C@@H]3OCCN(C)[C@@H]3C2)cc1.O=C(O)C(F)(F)F`: -49.2%.
